Sampled rows, rich in hits. Any-hit rate of the full collection: about 1.6%.
eIF4E-4G inh – eIF4E–eIF4G protein interaction inhibitors, primary screen, biochemical, uHTS, TR-FRET, eIF4GI fragment | AID 782, 2007 | TR-FRET eIF4E-eIF4GI(517-606) binding, 2 h | inhibition, % at 21.7 µM | 0.37% of 220,000 active | Eukaryotic translation initiation factor 4E (Mus musculus) + Eukaryotic translation …;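 active = inhibition above about 30%, limit read from the data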;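 also: 0% = full FRET control wells and 100% = background wells lacking eIF4GI fragment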
eIF4H inh – human eIF4H binding inhibitors, primary screen, translation initiation inhibitor project, biochemical, uHTS, fluorescence polarization; eIF4H fluorescence polarization binding assay; inhibition, % at 35 µM; 0.94% of 290,000 active; Eukaryotic translation initiation factor 4H (Homo sapiens), Q15056;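 also: calls also rest on retests at 20 µM and on dose response follow-up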
PABP polyA inh – PABP poly(A) RNA binding inhibitors, primary screen, biochemical, fluorescence polarization, uHTS. Polyadenylate-binding protein 1 (Homo sapiens), P11940. inhibition, % at 35 µM. 1% of 290,000 active;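 also: calls also rest on retests at 20 µM and on dose response follow-up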
Target sequence (P11940 whole entry, looked up): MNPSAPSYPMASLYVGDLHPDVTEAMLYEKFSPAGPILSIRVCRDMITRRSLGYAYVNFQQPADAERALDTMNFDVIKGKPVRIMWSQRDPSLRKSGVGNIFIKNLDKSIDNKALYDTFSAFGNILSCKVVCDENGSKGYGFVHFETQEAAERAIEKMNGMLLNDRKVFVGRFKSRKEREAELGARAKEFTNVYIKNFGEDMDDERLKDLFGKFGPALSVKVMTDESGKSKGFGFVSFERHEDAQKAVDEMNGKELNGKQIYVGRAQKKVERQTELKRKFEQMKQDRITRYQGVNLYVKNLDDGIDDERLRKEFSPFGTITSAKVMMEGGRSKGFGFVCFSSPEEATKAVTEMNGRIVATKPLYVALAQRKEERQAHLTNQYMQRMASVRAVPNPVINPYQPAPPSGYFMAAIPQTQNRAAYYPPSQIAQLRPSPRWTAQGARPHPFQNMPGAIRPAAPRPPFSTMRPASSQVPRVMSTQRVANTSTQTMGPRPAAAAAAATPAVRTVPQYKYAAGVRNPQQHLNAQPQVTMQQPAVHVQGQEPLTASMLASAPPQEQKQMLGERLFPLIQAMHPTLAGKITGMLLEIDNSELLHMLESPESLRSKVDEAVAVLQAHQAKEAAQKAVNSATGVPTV
PABP1 MLLE inh – inhibitors of PABP1 MLLE–PAM2 peptide binding, primary screen, biochemical, fluorescence polarization, FITC-PAM2, GST-MLLE | Polyadenylate-binding protein 1 (Homo sapiens), P11940 | inhibition, % at 20 µM | 0.36% of 360,000 active | AID 588489, 2011; in the data active = inhibition above about 35%, passing the limit was not always enough;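 also: plate controls were DMSO wells with GST-MLLE for no effect and wells lacking GST-MLLE protein for full effect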
PERK inhibitor – block of dimerizer-induced PERK translation repression, primary screen, PERK inhibitor project, CHO PERK-DD cells, SEAP luminescence, HTS | Eukaryotic translation initiation factor 2-alpha kinase 3 (Homo sapiens), Q9NZJ5 | CHO PERK-DD fusion, SEAP luminescence translation reporter | inhibition, % at 5.6 µM | 0.17% of 220,000 active | AID 1416, 2008;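 active = inhibition above the mean inhibition of all tested compounds plus 3 SD, set separately per screening campaign, cut at about 2.9% in these data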;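 also: PERK kinase domain activated by AP20187 dimerizer at 100 nM; 0% = DMSO with dimerizer and 100% = rapamycin at 8.4 µM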
* = called active by the depositor. Unless noted, no rule for the calls is given here.

Results for O=C(c1coc(=O)c(Br)c1)N1CCCc2ccccc21 ?
eIF4H inh: 67*; PABP polyA inh: 98*; PABP1 MLLE inh: -18; PERK inhibitor: 2

How did O=S1(=O)CC(O)C(Nc2ccccc2)C1 (stereo unspecified) do in these assays?
eIF4E-4G inh: 1; eIF4H inh: active; PABP polyA inh: 67; PABP1 MLLE inh: 7; PERK inhibitor: 0

Results for O=C(OCc1cc(=O)n2c(n1)sc1ccccc12)c1cccc(O)c1 ?
eIF4E-4G inh: 10; eIF4H inh: 81; PABP polyA inh: -19; PABP1 MLLE inh: -16; PERK inhibitor: 1

How did N/C(=N\OC(=O)CSc1ccccc1)c1ccc([N+](=O)[O-])cc1 do in these assays?
eIF4E-4G inh: -1; eIF4H inh: 3; PABP polyA inh: -3; PABP1 MLLE inh: 41*; PERK inhibitor: 0

Results for COc1ccc(/C=N/NC(=O)c2nn(-c3ccccc3)c(=O)c3c(N)scc23)cc1 ?
eIF4E-4G inh: -3; eIF4H inh: 71*; PABP polyA inh: 31; PABP1 MLLE inh: 16; PERK inhibitor: -1

How did COCCNC(=S)N(CCCN(C)C)Cc1cc2cc3c(cc2[nH]c1=O)OCCO3 do in these assays?
eIF4H inh: 10; PABP polyA inh: 4; PABP1 MLLE inh: -80

Results for O=C1c2ccccc2-c2onc3ccc(N4CCCC4)c1c23 ?
eIF4E-4G inh: 34*; eIF4H inh: inconclusive; PABP polyA inh: -2; PABP1 MLLE inh: inactive; PERK inhibitor: 0

What do the screens show for `Cc1nc(C)n(CC(=O)N2CCCC(C(=O)c3ccc(Cl)cc3C)C2)n1` (stereo unspecified)?
eIF4E-4G inh: 3; eIF4H inh: 1; PABP polyA inh: 3; PABP1 MLLE inh: -6; PERK inhibitor: 3

How did O=C(Oc1c(CN2CCOCC2)cc(Cl)c2cccnc12)c1ccccc1F do in these assays?
eIF4E-4G inh: -1; eIF4H inh: inconclusive; PABP polyA inh: 68*; PABP1 MLLE inh: 15; PERK inhibitor: 0

How did COc1ccc(-c2cc(C(=O)N(C)Cc3cccc(OC)c3OC)c3ccccc3n2)cc1OC do in these assays?
eIF4H inh: -6; PABP polyA inh: 12; PABP1 MLLE inh: -2

How did COc1ccc([N+](=O)[O-])cc1NC(=O)CC(c1ccccc1)c1ccccc1 do in these assays?
eIF4E-4G inh: 4; eIF4H inh: -2; PABP polyA inh: 14; PABP1 MLLE inh: 5; PERK inhibitor: -1

What do the screens show for `O=[N+]([O-])c1cccc(S(=O)(=O)N2CCc3ccccc3C2)c1`?
eIF4H inh: -8; PABP polyA inh: 0; PABP1 MLLE inh: 0

How did CNc1cccc2c1C(=O)c1ccccc1C2=O do in these assays?
eIF4E-4G inh: -1; eIF4H inh: 78*; PABP polyA inh: active; PABP1 MLLE inh: 41*; PERK inhibitor: 0

What do the screens show for `O=c1c2cc(N3CCOCC3)ccc2[nH]c(=S)n1Cc1ccc(Cl)cc1`?
eIF4E-4G inh: -2; eIF4H inh: 4; PABP polyA inh: 16; PABP1 MLLE inh: -85; PERK inhibitor: -2

Results for Cc1cccc(C)c1NC(=O)Cn1cnc2c(=O)n(C)c(=O)n(C)c21 ?
eIF4E-4G inh: 9; eIF4H inh: -17; PABP polyA inh: 1; PABP1 MLLE inh: 0; PERK inhibitor: 0

Results for O=C(CSc1nnc(CNc2ccccc2)o1)N1CCc2ccccc21 ?
eIF4E-4G inh: 36*; eIF4H inh: -4; PABP polyA inh: -2; PABP1 MLLE inh: 5; PERK inhibitor: 1

What do the screens show for `CCCCn1c(/C=C/c2ccco2)nc2ccccc21`?
eIF4E-4G inh: 8; eIF4H inh: 52*; PABP polyA inh: 2.2*; PABP1 MLLE inh: -21; PERK inhibitor: 1

Results for COC(=O)C1=C(C)NC(=O)/C1=C\c1cc(C)n(-c2ccccc2)c1C ?
eIF4E-4G inh: -1; eIF4H inh: 63; PABP polyA inh: -6; PABP1 MLLE inh: -6; PERK inhibitor: 0

How did O=C(CSc1nc2ccccc2c(=O)n1CCCO)NCc1ccccc1 do in these assays?
eIF4E-4G inh: 3; eIF4H inh: -13; PABP polyA inh: -1; PABP1 MLLE inh: 38*; PERK inhibitor: 0

Results for Cc1cccc(NC(=O)c2cc(NC(=O)C3CCCCC3C(=O)O)ccc2N2CCCCC2)c1 (stereo unspecified) ?
eIF4E-4G inh: 1; eIF4H inh: -4; PABP polyA inh: -3; PABP1 MLLE inh: 3; PERK inhibitor: 0

Results for CCOc1cc(/C=N\NC(=O)C2C(=O)NCC2c2ccccc2)ccc1OC (stereo unspecified) ?
eIF4E-4G inh: 2; eIF4H inh: 3; PABP polyA inh: -11; PABP1 MLLE inh: 3; PERK inhibitor: 1

What do the screens show for `O=C(O)c1cccc(-c2ccc(/C=N/NC(=O)C3COc4ccccc4O3)o2)c1` (stereo unspecified)?
eIF4E-4G inh: 1; eIF4H inh: 72*; PABP polyA inh: 12; PABP1 MLLE inh: -5; PERK inhibitor: -1

How did Cc1ccc(S(=O)(=O)N(C)C)cc1NC(=S)NNC(=O)C1CC1 do in these assays?
eIF4E-4G inh: 2; eIF4H inh: -2; PABP polyA inh: -12; PABP1 MLLE inh: -28; PERK inhibitor: 0

How did O=[N+]([O-])c1cccc(C2Nc3cccc4cccc(c34)N2)c1 do in these assays?
eIF4E-4G inh: 7; eIF4H inh: 44; PABP polyA inh: 2; PABP1 MLLE inh: 16; PERK inhibitor: 0

Results for Cc1cc(C)c(-c2csc(NC(=O)COC(=O)c3ccc4c(c3)OCO4)n2)c(C)c1 ?
eIF4E-4G inh: -6; eIF4H inh: 1; PABP polyA inh: 4; PABP1 MLLE inh: 3; PERK inhibitor: -1

How did C/C(=N\NC(=O)c1ccc(NS(=O)(=O)c2cccs2)cc1)c1cccs1 do in these assays?
eIF4E-4G inh: 2; eIF4H inh: active; PABP polyA inh: 81*; PABP1 MLLE inh: -3; PERK inhibitor: 1

What do the screens show for `CCN(CCCNC(=O)C1CCN(S(=O)(=O)c2cnc[nH]2)CC1)c1cccc(C)c1`?
eIF4E-4G inh: -5; eIF4H inh: -2; PABP polyA inh: 9; PABP1 MLLE inh: 17; PERK inhibitor: 1

What do the screens show for `CC1CN(c2nc3ccccn3c(=O)c2/C=C(\C#N)S(=O)(=O)c2ccccc2)CC(C)O1` (stereo unspecified)?
eIF4E-4G inh: 3; eIF4H inh: 14; PABP polyA inh: 10; PABP1 MLLE inh: 4; PERK inhibitor: -1

What do the screens show for `O=C(NC(=S)NNS(=O)(=O)c1ccc(Cl)cc1)c1cccnc1`?
eIF4E-4G inh: -1; eIF4H inh: 18; PABP polyA inh: 1; PABP1 MLLE inh: 40*; PERK inhibitor: 1

Results for Cc1ccc(S(=O)(=O)N2CCN(C(=O)CC(C)C)CC2)cc1 ?
eIF4E-4G inh: -1; eIF4H inh: -6; PABP polyA inh: -6; PABP1 MLLE inh: 6; PERK inhibitor: 0

How did Cc1nc2nc(-c3ccccc3)cc(=O)n2[nH]1 do in these assays?
eIF4E-4G inh: 2; eIF4H inh: -19; PABP polyA inh: 4; PABP1 MLLE inh: -6; PERK inhibitor: 3.0*

Results for O=C(NCCc1ccccc1)c1ccc2nc(-c3ccco3)c(-c3ccco3)nc2c1 ?
eIF4E-4G inh: 18; eIF4H inh: 88*; PABP polyA inh: 90*; PABP1 MLLE inh: 16; PERK inhibitor: 0

What do the screens show for `CCC(=O)Nc1ccc(NC(=O)c2c(C)nc3ccccn23)cc1`?
eIF4E-4G inh: -6; eIF4H inh: -12; PABP polyA inh: -6; PABP1 MLLE inh: 0; PERK inhibitor: 0

Source: PubChem BioAssay (several laboratories)
